The source of these data is PubChem BioAssay (NCATS).

In assay [1] the target is Glucocorticoid receptor (Homo sapiens) (UniProt P04150). In words: qHTS assay for small molecule antagonists of glucocorticoid receptor signaling (AID 588533; active = well fitted inhibition curve with a large enough effect in the signal ratio, with a control signal flat, not every such curve was filed as active; the % refers to the signal ratio; also: % is scaled to controls: 0 for no effect and ±100 for the full control effect). A digest of the protocol:
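Antagonist-mode qHTS: compound titrations added to GRE-bla HeLa cells, then dexamethasone 2 nM final; 18 h, 37 C. CCF4 FRET fluorescence normalized to dexamethasone and DMSO; IC50 from Hill fit.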
For orientation: qHTS replaces the single test concentration by a dilution series.

Assay [2] has as its target Peroxisome proliferator-activated receptor delta (Homo sapiens) (UniProt Q03181). In words: qHTS assay for small molecule agonists of peroxisome proliferator-activated receptor delta signaling (AID 588534).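 Also: 0% = DMSO basal wells and 100% = positive control agonist at 10 µM.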 An outline of the steps: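 Cells carrying a PPAR-delta beta-lactamase reporter were treated with compounds for 18 h at 37 °C in agonist mode. CCF4 fluorescence was read after 2 h; EC50 and efficacy from Hill fits.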

Assay [3] can be described thus: qHTS assay for small molecule antagonists of peroxisome proliferator-activated receptor delta signaling (AID 588535; active = well fitted inhibition curve with a large enough effect in the signal ratio, with a control signal flat, not every such curve was filed as active; the % refers to the signal ratio;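 as to max response: cells co-treated with a PPAR-delta agonist as stimulator during compound exposure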). The settings on record: HEK293T PPARd-UAS-bla, beta-lactamase FRET ratio, 18 h; 460 nm channel. An outline of the steps: (§1)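 Antagonist-mode beta-lactamase reporter (GeneBLAzer PPAR-delta-UAS-bla) in HEK293T cells, 2% charcoal/dextran FBS, 4000 cells/well. Compound titrations, 18 h at 37 C; CCF4 ratio read, IC50 and efficacy from Hill fits.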

Assay [4] deals with Peroxisome proliferator-activated receptor delta (Homo sapiens) (UniProt Q03181). The assay is described as above. A digest of the protocol: as §1
Peroxisome proliferator-activated receptor delta (Homo sapiens), sequence (Q03181 whole entry, looked up): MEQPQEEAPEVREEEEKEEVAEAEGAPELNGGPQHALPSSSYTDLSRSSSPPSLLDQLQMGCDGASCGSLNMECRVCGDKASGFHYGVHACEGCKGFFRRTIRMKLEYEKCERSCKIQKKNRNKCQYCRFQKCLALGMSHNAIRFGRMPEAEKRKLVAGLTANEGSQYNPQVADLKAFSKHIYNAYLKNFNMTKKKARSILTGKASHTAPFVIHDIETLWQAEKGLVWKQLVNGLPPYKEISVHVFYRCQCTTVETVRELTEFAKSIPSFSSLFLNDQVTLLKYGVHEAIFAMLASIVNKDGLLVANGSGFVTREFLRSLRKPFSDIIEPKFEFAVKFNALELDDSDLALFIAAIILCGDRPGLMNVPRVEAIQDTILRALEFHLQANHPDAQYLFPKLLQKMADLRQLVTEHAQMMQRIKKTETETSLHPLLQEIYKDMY
Assay [5] has as its target Peroxisome proliferator-activated receptor gamma (Homo sapiens) (UniProt P37231). In words: qHTS assay for small molecule agonists of peroxisome proliferator-activated receptor gamma signaling (AID 588536; active = well fitted curve in the direction sought with a large enough effect in the signal ratio, with a control signal flat, not every such curve was filed as active; the % refers to the signal ratio;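 also: 0% = DMSO basal wells and 100% = rosiglitazone at 2 µM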). A digest of the protocol: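 Ratiometric blue/green fluorescence (405 nm excitation; 460 and 530 nm emission) from CCF4-loaded HEK293 reporter cells serves as signal. Exposure to test compounds lasts 16 h at 37 C in medium containing 1% charcoal/dextran-treated serum.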

Assay [6] shares this target. In words: qHTS assay for small molecule antagonists of peroxisome proliferator-activated receptor gamma signaling (AID 588537; active = well fitted inhibition curve with a large enough effect in the signal ratio, with a control signal flat, not every such curve was filed as active; the % refers to the signal ratio;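 also: reporter cells co-stimulated with 50 nM rosiglitazone agonist during compound treatment; % of control where 0% means no effect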). An outline of the steps:
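PPARγ-UAS-bla HEK293 cells (3000/well) in 1% charcoal/dextran-stripped FBS are treated with compound, then stimulated with 50 nM rosiglitazone for 16 h at 37 °C. Read-out is CCF4 β-lactamase fluorescence after 2 h at RT. IC50 comes from Hill fits normalised to rosiglitazone and DMSO.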

In assay [7] the target is Vitamin D3 receptor (Homo sapiens) (UniProt P11473). The assay is described as follows: qHTS assay for small molecule antagonists of vitamin D receptor signaling (AID 588541).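 Also: receptor activated by calcitriol during compound treatment; series mostly up to about 77 µM; % is scaled to controls: 0 for no effect and ±100 for the full control effect.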 An outline of the steps:
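VDR-UAS-bla HEK293T cells in 2% charcoal-stripped FBS were stimulated with 1-alpha,25-dihydroxyvitamin D3 (3 nM final) plus compound for 16 h at 37 C. The beta-lactamase CCF4 readout was normalized to 50 nM agonist and DMSO, and Hill fits gave IC50.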

For assay [8] the target is unchanged. The assay is described as follows: qHTS assay for small molecule agonists of vitamin D receptor signaling (AID 588543).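 Also: 0% = DMSO basal and 100% = reference agonist control.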 An outline of the steps: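 Reporter cells (HEK293T, VDR-UAS-bla) were seeded in medium with 2% charcoal-stripped serum and incubated 5 h, then compounds in concentration series were added for 16 h at 37 °C. Stimulation was scaled between DMSO basal and 50 nM 1α,25-dihydroxyvitamin D3.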

The target in assay [9] is Thyroid hormone receptor beta (Homo sapiens) (UniProt P10828). The assay is described as follows: qHTS assay for small molecule agonists of thyroid hormone receptor beta signaling (AID 588545).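 Also: 0% = DMSO only and 100% = 10 nM T3.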 An outline of the steps:
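Efficacy and EC50 values derive from Hill fits of qHTS titration data, normalized to 10 nM T3 and DMSO-only wells. HEK 293 reporter cells were stimulated for 18 hrs at 37 C, with beta-lactamase activity measured by CCF4 fluorescence.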

Assay [10] can be described thus: qHTS assay for small molecule antagonists of retinoid X receptor alpha signaling (AID 588546; active = well fitted inhibition curve with a large enough effect in the signal ratio, with a control signal flat, not every such curve was filed as active; the % refers to the signal ratio;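 also: cells stimulated with 9-cis-retinoic acid as agonist; % is scaled to controls: 0 for no effect and ±100 for the full control effect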). To be noted: HEK293T RXRa-UAS-bla, beta-lactamase ratio, antagonist mode; measured here: W530 green channel, cytotoxicity proxy. An outline of the steps:
(§2)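 Beta-lactamase reporter inhibition, read as CCF4 fluorescence ratio (ex 405, em 460/530 nm) after 2 h at RT. HEK293T UAS-bla cells, 2500/well, were stimulated with 9-cis-RA at 500 or 100 nM final alongside test compound for 18 h at 37 C.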

Assay [11] deals with Retinoic acid receptor RXR-alpha (Homo sapiens) (UniProt P19793). The description is as above. The settings on record: HEK293T RXRa-UAS-bla, beta-lactamase ratio, antagonist mode. An outline of the steps:
as §2

In assay [12] the target is Thyroid hormone receptor beta (Homo sapiens) (UniProt P10828). The assay is described as follows: qHTS assay for small molecule antagonists of thyroid hormone receptor beta signaling (AID 588547; active = well fitted inhibition curve with a large enough effect in the signal ratio, with a control signal flat, not every such curve was filed as active; the % refers to the signal ratio;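 also: cells stimulated with 0.4 nM T3 agonist during compound exposure; series mostly up to about 77 µM; % is scaled to controls: 0 for no effect and ±100 for the full control effect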). The settings on record: TR-UAS-bla HEK293, beta-lactamase ratio, antagonist mode, 18 h. An outline of the steps:
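TR-UAS-bla GripTite HEK293 cells in 2% charcoal/dextran FBS medium; compounds 0.59 nM to 92 uM with T3 at 0.4nM final, 18 h at 37 C. Beta-lactamase read by CCF4 fluorescence (460/530 nm); Hill fits gave IC50 and efficacy.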

Assay [13] deals with Voltage-gated inwardly rectifying potassium channel KCNH2 (Homo sapiens) (UniProt Q12809). The assay is described as follows: qHTS Assay for Small Molecule Inhibitors of the Human hERG Channel Activity (AID 588834; active = well fitted curve in the direction sought with a large enough effect; an effect the other way counts as inactive or inconclusive;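 also: lower thallium flux fluorescence means stronger hERG block; nearly all actives have a fitted effect of over 50% in size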; also: potency is read from the fitted curve at half-maximal effect). An outline of the steps:
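hERG-BacMam U2OS, 2000 cells/well; 0.7X FluxOR loading 1 hr RT dark; cpd ~10 min 37 °C; stim buffer; FDSS fluorescence 2 min @ 1 s; AC50 Hill fit.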

In assay [14] the target is Luciferin 4-monooxygenase (Photinus pyralis) (UniProt P08659). In words: Biochemical firefly luciferase enzyme assay for NPC (AID 624030; active = well fitted curve in the direction sought with a large enough effect; an effect the other way counts as inactive or inconclusive;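 also: purified P. pyralis luciferase at 10 nM with luciferin and ATP substrate; series mostly up to about 59 µM; 0% = DMSO and -100% = full luciferase inhibition by PTC124 control; nearly all actives have a fitted effect of over 70% in size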). A digest of the protocol:
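Purified P. pyralis luciferase at 10 nM in 50 mM Tris Acetate (final), luminescence read within 5 minutes of enzyme addition to compounds. Activity normalised to PTC124 versus DMSO; concentration-response curves classed by r2, magnitude and activity.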

The nature of assay [15]: S16 Schwann cell viability assay (CellTiter-Glo assay) (AID 624031; active = well fitted curve in the direction sought with a large enough effect; an effect the other way counts as inactive or inconclusive;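 also: native untransfected S16 rat Schwann cells; series mostly up to about 58 µM; plate controls were DMSO-treated cells for no effect and cell-free wells for full effect; nearly all actives have a fitted effect of over 70% in size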). A digest of the protocol: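 Counter-screen for cytotoxicity: parental S16 rat Schwann cells lacking the PMP22 reporters, treated 24 h with compound, viability from cellular ATP by CellTiter-Glo luminescence, normalized to DMSO (0%) and no-cell wells.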
(In general: ATP-based viability assays read luminescence as a measure of living cells.)

A short description of assay [16]: S16 Schwann cell PMP22 intronic element firefly luciferase assay (AID 624032; active = well fitted curve in the direction sought with a large enough effect; an effect the other way counts as inactive or inconclusive; also: nearly all actives have a fitted effect of over 30% in size; also: potency is read from the fitted curve at half-maximal effect). A digest of the protocol:
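Rat S16 Schwann cells stably carrying firefly luciferase driven by a PMP22 intronic element, in 10% FBS, treated 24 h at 37 C. ONE-Glo luminescence normalized to PTC124 control and DMSO (0%); curves classed by r2, magnitude and activity.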

Assay [17] in a line: S16 Schwann cell PMP22 intronic element beta-lactamase assay (AID 624044).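 Also: 0% = DMSO and -100% = potassium clavulanate positive control; nearly all actives have a fitted effect of over 15% in size.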 A digest of the protocol: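 Rat S16 Schwann cells with beta-Lac driven by a PMP22 intronic element, compound-treated 24 h at 37 °C. LiveBLAzer FRET B/G read: 460 nm normalized to potassium clavulanate vs DMSO; 535 nm FRET as viability; concentration-effect curves classified.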
Assay [18] is described as follows: qHTS assay for small molecule agonists of retinoid X receptor alpha signaling (AID 588544). To be noted: HEK293T RXRa-UAS-bla, beta-lactamase reporter, 18 h; 530 nm emission.
In assay [19] the target is Retinoic acid receptor RXR-alpha (Homo sapiens) (UniProt P19793). The description is as above.
Retinoic acid receptor RXR-alpha (Homo sapiens), sequence (P19793 whole entry, looked up, canonical isoform): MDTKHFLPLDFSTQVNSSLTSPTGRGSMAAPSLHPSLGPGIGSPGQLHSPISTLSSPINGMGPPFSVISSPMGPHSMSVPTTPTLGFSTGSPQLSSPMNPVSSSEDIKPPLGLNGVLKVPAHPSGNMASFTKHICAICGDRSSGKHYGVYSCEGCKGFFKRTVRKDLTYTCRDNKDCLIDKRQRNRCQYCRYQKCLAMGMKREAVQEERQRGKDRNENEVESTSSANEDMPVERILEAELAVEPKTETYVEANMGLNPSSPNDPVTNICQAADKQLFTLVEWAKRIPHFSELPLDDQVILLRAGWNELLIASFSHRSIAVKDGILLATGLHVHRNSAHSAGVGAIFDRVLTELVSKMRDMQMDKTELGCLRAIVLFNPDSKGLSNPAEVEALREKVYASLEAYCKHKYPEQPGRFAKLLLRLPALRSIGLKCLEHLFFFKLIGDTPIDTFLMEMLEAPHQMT
Assay [20] deals with Glutaminase kidney isoform, mitochondrial (Homo sapiens) (UniProt O94925). In words: qHTS for Inhibitors of Glutaminase (GLS): LOPAC Validation (AID 624146; active = well fitted curve in the direction sought with a large enough effect; an effect the other way counts as inactive or inconclusive;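 also: glutamate product detected by oxidase and peroxidase coupled Amplex red fluorescence gain; series mostly up to about 46 µM; % is scaled to controls: 0 for no effect and ±100 for the full control effect; nearly all actives have a fitted effect of over 60% in size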). An outline of the steps: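 Enzyme dispensed in phosphate buffer (45 mM, pH 8.2, 0.02% Tween-20), compounds pinned in, then 1 mM L-glutamine solution and the glutamate oxidase–HRP–Amplex Red mix added; fluorescence read immediately and again after 30 min at room temperature.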

Values joined by “and” are separate entries in the source; they are usually repeats but may differ in a detail not shown here. Equal values may be shown once. Inconclusive results are not listed. Active and inactive are the calls of the source. Unless noted, calls follow the shape of the full dose curve.

Luciferin 4-monooxygenase (Photinus pyralis), sequence (P08659 whole entry, looked up): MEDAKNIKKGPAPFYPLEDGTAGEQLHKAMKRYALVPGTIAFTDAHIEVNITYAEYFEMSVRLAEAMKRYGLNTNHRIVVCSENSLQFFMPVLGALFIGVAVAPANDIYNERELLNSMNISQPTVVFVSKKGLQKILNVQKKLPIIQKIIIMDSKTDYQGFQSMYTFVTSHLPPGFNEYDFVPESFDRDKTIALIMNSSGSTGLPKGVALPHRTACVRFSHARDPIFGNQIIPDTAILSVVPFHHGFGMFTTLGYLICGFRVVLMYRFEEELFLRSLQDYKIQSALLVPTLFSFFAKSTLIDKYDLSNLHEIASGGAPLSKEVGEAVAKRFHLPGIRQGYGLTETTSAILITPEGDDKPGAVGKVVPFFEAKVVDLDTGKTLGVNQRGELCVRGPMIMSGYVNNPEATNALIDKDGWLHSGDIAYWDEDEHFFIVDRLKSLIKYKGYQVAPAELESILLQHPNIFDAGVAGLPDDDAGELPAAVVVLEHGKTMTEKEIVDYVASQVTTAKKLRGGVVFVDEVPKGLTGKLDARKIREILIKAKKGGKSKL
Vitamin D3 receptor (Homo sapiens), sequence (P11473 whole entry, looked up): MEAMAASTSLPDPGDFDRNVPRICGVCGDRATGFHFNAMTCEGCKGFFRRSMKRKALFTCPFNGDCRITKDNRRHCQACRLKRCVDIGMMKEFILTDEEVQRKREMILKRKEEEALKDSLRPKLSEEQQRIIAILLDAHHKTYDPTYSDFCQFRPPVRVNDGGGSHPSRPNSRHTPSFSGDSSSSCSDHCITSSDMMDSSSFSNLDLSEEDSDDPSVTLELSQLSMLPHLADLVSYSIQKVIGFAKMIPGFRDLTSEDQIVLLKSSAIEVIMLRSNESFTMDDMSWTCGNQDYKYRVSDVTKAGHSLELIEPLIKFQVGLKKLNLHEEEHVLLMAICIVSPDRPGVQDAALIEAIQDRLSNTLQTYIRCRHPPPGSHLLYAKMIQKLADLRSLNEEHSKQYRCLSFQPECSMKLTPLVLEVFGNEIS
Voltage-gated inwardly rectifying potassium channel KCNH2 (Homo sapiens), sequence (Q12809 whole entry, looked up): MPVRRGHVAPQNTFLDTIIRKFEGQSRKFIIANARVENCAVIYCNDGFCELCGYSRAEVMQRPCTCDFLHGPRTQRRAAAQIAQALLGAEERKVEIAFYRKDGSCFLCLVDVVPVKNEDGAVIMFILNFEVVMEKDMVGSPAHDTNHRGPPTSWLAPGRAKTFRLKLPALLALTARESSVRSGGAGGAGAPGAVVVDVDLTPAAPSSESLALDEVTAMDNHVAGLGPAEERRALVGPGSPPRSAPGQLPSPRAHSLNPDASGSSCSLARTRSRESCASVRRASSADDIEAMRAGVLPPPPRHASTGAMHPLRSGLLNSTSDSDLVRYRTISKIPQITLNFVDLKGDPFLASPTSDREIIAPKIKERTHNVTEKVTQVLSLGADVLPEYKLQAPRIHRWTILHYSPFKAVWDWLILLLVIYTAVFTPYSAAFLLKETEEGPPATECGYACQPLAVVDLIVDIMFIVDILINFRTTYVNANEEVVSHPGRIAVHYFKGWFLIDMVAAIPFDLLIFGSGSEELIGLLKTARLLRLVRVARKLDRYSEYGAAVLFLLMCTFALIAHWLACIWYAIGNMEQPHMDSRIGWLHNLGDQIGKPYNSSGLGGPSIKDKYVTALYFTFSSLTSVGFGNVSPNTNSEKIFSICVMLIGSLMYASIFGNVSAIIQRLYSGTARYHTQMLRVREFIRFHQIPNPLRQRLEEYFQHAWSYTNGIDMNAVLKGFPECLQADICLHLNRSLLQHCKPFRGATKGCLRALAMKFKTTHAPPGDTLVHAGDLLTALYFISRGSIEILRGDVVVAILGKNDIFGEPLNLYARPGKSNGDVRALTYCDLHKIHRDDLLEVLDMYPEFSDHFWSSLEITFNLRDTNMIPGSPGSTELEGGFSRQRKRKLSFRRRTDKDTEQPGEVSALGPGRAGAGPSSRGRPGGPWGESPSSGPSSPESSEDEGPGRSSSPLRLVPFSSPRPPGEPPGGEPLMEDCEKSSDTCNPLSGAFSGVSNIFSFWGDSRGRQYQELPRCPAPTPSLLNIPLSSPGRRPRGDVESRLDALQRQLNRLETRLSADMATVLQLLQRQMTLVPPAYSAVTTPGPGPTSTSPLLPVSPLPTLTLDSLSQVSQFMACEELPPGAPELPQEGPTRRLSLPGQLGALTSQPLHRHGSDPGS
Thyroid hormone receptor beta (Homo sapiens), sequence (P10828 whole entry, looked up): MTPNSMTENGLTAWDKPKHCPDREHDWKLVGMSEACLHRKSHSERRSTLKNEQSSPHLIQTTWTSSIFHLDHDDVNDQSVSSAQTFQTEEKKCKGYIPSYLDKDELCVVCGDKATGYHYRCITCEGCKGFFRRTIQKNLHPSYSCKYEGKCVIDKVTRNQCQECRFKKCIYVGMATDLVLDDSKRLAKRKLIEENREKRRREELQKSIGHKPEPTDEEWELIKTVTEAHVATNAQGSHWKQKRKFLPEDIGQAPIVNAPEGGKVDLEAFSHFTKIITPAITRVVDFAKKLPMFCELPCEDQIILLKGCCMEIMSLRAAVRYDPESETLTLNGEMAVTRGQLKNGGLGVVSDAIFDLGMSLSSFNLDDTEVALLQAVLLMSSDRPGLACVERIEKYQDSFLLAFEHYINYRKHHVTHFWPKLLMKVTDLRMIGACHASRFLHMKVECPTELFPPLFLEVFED
Peroxisome proliferator-activated receptor gamma (Homo sapiens), sequence (P37231 whole entry, looked up): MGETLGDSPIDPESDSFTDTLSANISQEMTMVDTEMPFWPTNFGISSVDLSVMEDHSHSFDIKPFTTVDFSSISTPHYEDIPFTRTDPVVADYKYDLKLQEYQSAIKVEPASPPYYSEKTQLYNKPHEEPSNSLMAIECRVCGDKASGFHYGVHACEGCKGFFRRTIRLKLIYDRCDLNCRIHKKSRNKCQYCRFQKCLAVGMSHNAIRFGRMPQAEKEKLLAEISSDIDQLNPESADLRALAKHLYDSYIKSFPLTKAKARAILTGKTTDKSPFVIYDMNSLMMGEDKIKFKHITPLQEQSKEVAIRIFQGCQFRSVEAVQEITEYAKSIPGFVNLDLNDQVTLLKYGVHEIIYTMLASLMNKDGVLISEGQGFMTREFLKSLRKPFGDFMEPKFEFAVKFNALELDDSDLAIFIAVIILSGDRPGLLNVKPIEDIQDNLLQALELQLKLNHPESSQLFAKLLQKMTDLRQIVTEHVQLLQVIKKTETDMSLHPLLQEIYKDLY
Glucocorticoid receptor (Homo sapiens), sequence (P04150 whole entry, looked up): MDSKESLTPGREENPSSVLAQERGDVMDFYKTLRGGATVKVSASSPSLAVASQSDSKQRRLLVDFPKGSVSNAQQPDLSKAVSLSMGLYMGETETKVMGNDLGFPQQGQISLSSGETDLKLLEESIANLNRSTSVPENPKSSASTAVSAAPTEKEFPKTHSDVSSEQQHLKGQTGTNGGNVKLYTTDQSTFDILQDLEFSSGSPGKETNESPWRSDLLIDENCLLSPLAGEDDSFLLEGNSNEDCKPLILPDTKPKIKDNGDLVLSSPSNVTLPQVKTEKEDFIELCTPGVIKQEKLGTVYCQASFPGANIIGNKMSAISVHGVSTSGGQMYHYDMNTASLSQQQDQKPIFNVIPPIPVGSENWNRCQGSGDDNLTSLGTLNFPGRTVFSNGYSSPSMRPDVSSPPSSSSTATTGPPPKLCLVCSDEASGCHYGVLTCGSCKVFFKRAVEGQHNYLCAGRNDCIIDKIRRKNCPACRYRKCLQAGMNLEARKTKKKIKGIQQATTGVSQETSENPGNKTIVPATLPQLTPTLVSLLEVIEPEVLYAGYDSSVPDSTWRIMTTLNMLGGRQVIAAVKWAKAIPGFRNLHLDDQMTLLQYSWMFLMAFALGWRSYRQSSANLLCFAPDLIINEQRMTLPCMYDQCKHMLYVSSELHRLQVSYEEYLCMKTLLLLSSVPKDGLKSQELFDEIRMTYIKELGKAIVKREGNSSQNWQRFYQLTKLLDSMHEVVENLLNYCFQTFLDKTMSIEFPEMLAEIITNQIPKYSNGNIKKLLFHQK

On to `CCCC(C)(COC(N)=O)COC(N)=O`, for which the Potency result in assay [1], in assay [7], in [13], in assay [14] and in assay [16] was “inactive” in each case. Also, the call in assay [2], in [4], in [5], in [6], in assay [8] and in assay [9] was inactive. Also, the molecule was classed as inactive in assay [15] and in [17]. The max response in [3] is -25.1%; in [10] it was -3.53%; in [11], -3.87% (inactive). In assay [12], the activity change % (negative = inhibition) is 14.4% (inactive).

As to `CC1(C)C(C=C(Cl)Cl)C1C(=O)OC(C#N)c1cccc(Oc2ccccc2)c1` (configuration not stated), the Potency entry in assay [1], in [19] and in assay [14] was “inactive” throughout. Further, the result in assay [6], in assay [8] and in [9] was inactive. In addition, the figures for the max response in assay [18], in [10] and in [11] were 0.437%, -14.1% and -18% (inactive), respectively.

Regarding `O=C(OOC(=O)c1ccccc1)c1ccccc1`, the outcome in assay [2] was inactive.

`O=P1(N(CCCl)CCCl)NCCCO1` (configuration not stated): the Potency result in [1], in assay [7], in assay [19], in assay [13], in assay [14] and in [16] was “inactive” each time. Besides, the Potency entry in assay [20] is “inactive”. In addition, the outcome in assay [2], in assay [4], in assay [5], in assay [6], in assay [8] and in assay [9] was inactive. Also, the result in assay [15] was inactive. The max response in assay [3] was 34.9% and 30.3%; in assay [18] it was 8.36% and -10.5%; in assay [10], -4.41% and 6%; in [11], 8.47% (inactive) and -0.0175% (inactive). For the same molecule, in assay [12], the activity change % (negative = inhibition) is -0.786% (inactive).

As for `CC(O)CN(CCN(CC(C)O)CC(C)O)CC(C)O` (configuration not stated), the molecule was called inactive in assay [2].

As for `CCOC(=O)CC(SP(=S)(OC)OC)C(=O)OCC` (configuration not stated), the Potency entry in [1], in [7], in assay [19], in assay [13], in [14] and in assay [16] was “inactive” in each case. Also, the call in assay [2], in assay [4], in assay [5], in assay [8], in [9] and in assay [15] was inactive. Also, the max response in [3] was 0.513%; in assay [18], 5.59%; in assay [10] it was 12.5% and 3.13% and -23.2%; in [11], -24.3% (inactive) and -13.6% (inactive) and -13.7% (inactive). Besides, in assay [12], the activity change % (negative = inhibition) was -33.5% (inactive).

Regarding `Clc1ccc(C(c2ccc(Cl)cc2)C(Cl)(Cl)Cl)cc1`, the Potency entry in [1], in assay [7] and in [14] was “inactive” each time. For the same molecule, the call in assay [2], in [4], in assay [6], in [8], in assay [9] and in assay [15] was inactive. Moreover, in assay [17], the outcome was inactive. In [3], the max response is -51.4%. Further, the activity change % (negative = inhibition) in [12] is -20.1% (inactive) and -18.4% (inactive). Moreover, the figures for the Potency in [13] and in assay [16] were 31.6 µM (active) and 10.2 µM (active), respectively.

On to `COC(=O)C(c1ccccc1)C1CCCCN1` (configuration not stated), for which the Potency entry in [1], in assay [7], in assay [13], in [14] and in [16] was “inactive” in each case. The result in [5], in assay [6], in assay [8], in assay [9], in assay [15] and in assay [17] was inactive. Further, the max response in assay [10] is -4.37%; in assay [11], -5.94% (inactive). In [12], the activity change % (negative = inhibition) was 13% (inactive).
